# Laboratory results as given in ChEMBL document CHEMBL3433997, “St. Jude Leishmania screening dataset” (2016).
# Tests used:
# Assay type in all cases: functional
# [1] = molecular target: Solute carrier family 2, facilitated glucose transporter member 1 (Homo sapiens) (UniProt P11166); assay: ST_JUDE_LEISH: Cytotoxicity at 2uM final concentration against transgenic Leishmania Mexicana promastigotes LmGLUT1 that are glucose transport deficient and complemented with the human glucose transporter GLUT1. Activity is measured by DNA content using SYBR green in vitro
# Solute carrier family 2, facilitated glucose transporter member 1 (Homo sapiens), sequence (P11166 whole entry): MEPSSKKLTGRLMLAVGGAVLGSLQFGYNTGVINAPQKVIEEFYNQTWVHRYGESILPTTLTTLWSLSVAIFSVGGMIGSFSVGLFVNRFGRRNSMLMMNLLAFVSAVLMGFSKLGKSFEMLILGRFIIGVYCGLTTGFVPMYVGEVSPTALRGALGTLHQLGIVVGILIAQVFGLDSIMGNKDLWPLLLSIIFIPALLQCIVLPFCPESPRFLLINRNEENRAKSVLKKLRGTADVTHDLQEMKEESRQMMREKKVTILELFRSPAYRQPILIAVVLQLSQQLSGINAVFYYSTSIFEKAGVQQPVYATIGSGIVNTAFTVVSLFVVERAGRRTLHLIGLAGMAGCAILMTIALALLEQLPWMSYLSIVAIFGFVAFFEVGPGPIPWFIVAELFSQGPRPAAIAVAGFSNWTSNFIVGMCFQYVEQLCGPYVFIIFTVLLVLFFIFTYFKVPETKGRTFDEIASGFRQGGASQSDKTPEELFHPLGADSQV
# [2] = molecular target: Hexose transporter 1 (Plasmodium falciparum) (UniProt O97467); assay: ST_JUDE_LEISH: Cytotoxicity at 2uM final concentration against transgenic Leishmania Mexicana promastigotes LmPfHT that are glucose transport deficient and complemented with the Plasmodium falciparum hexose transporter. Activity is measured by DNA content using SYBR green in vitro
# [3] = molecular target: Glucose transporter (Leishmania mexicana) (UniProt O61059); assay: ST_JUDE_LEISH: Cytotoxicity at 2uM final concentration against transgenic Leishmania Mexicana promastigotes LmGT2 that are glucose transport deficient and complemented with the L. Mexicana glucose transporter 2. Activity is measured by DNA content using SYBR green in vitro
Structure (SMILES),inhibition [1] [%],inhibition [2] [%],inhibition [3] [%]
CC(C)Oc1ccccc1-c1csc(C(=O)NCC2CCN(Cc3ccc(C(C)(C)C)cc3)C2)c1 (centres undefined),0.7,1.62,-2.96
Cc1n[nH]c2cc(Nc3nccc(Nc4ccc(Oc5ccccc5)cc4)n3)ccc12,11.3,7.61,6.15
Cc1ccc(NC(=O)Nc2ccc(Cl)c(C(F)(F)F)c2)cc1-c1ccc(C(=O)NCCN2CCOCC2)cc1,8.1,5.32,5.24
CCCCc1cc(NCc2ccncc2)nc(Nc2ccccc2)n1,13.6,6.01,4.07
CC(C)c1ccc(NC(=O)NC2CCN(CCCCCN(C)C(=O)/C=C/c3ccc(Cl)c(Cl)c3)C2)cc1 (centres undefined),5.33,7.26,6.41
Cc1ccc(NC(=O)NCCCCCN2CCC(c3c[nH]c4ccccc34)CC2)cc1I,3.96,3.64,3.15
CN1C(C)(C)CC(NC(=O)c2ccc(-c3nc4cc(Cl)c(Cl)cc4[nH]3)cc2)CC1(C)C,2.52,2.2,2.38
CC(=O)C1=NN(c2ccc(Cl)cc2)C(c2cccs2)N1c1ccccc1 (centres undefined),1.62,0.36,0.54
Cc1ccc(O)cc1Nc1ccnc2cc(-c3ccc(CN4CCCCC4)o3)ccc12,14.4,12.2,13.8
CCC(=O)Oc1ccc(NC(=O)c2cccc(OC)c2)cc1,1.64,1.17,1.69
CCN(CC)CCCOC(=O)c1ccc2c(c1)-c1ccc(C(=O)OCCCN(CC)CC)c3cccc-2c13,6.8,3.93,4.24
Cc1cccc2nc(-c3cccc(-c4ccc(NC(=O)Nc5ccc(Cl)c(Cl)c5)cc4)c3)[nH]c12,0.3,-1.23,1.91
COc1cc2nc(NCc3nc4ccccc4[nH]3)nc(N)c2cc1OC,11,11.9,10.3
Cc1cc(C=C(P(=O)(OC(C)C)OC(C)C)P(=O)(OC(C)C)OC(C)C)c2ccccc2c1O,6.71,7.2,1.63
CCCCCCCCN1CCCN(C(=O)c2cccc(NC(=O)Nc3ccc4ccccc4c3)c2)CC1,0.2,-0.59,-0.77
CCc1cc2c3c(N)nc(N)nc3ccc2n1C(C)CC (centres undefined),85.2,86.6,80.3
CNC(=O)c1cnc(Nc2ccc(N3CCN(C)CC3)cc2)nc1Nc1ccccc1OC,4.96,4.09,3.41
O=[N+]([O-])c1cccc(Nc2cncc(-c3ccc(CO)cc3)c2)c1,2.04,0.66,0.83
Cc1n[nH]c2cc(F)c(-c3cc(OC[C@@H](N)Cc4ccccc4)cnc3-c3ccoc3)cc12,10.8,16.1,6.42
O=C(Nc1ccc(Cl)c(C(F)(F)F)c1)c1ccc(Cl)c([N+](=O)[O-])c1,6.41,3.41,0.08
O=C(Nc1nc2cc(S(=O)(=O)NCc3ccc(Cl)c(Cl)c3)ccc2n1CCCn1ccnc1)c1ccc(Cl)cc1,6.51,4.45,4.53
COc1ccc2nccc(N3CCCN(CCNS(=O)(=O)c4ccc5c(c4)NC(=O)CS5)CC3)c2n1,0.19,1,-0.73
CC(C)CCNC(=N)Nc1ccc(OCCCCCOc2ccc(NC(=N)NCCC(C)C)cc2)cc1,6.46,3.87,-1.73

Structure (SMILES),inhibition [1] [%],inhibition [2] [%],inhibition [3] [%]
CC(C)Cc1c(O)nc(SCCN2CCOCC2)[nH]c1=O,-0.96,1.54,-0.43
CC(=O)Oc1c(C2CCN(CCCCNC(=O)c3ccc(NC(=O)c4ccc(Cl)cc4)cc3)CC2)ccc2ccccc12,3.43,3.63,4.42
Cc1ccc(-c2cc(C(=O)Nc3ccc(S(=O)(=O)N4CCCC(C)C4)cc3)[nH]n2)c(O)c1 (centres undefined),-1.53,-1.98,-1.01
Cc1cccc2nc(-c3ccc(-c4ccc(CN5CCN(CCN6CCOCC6)CC5)cc4)cc3)[nH]c12,6.69,8.97,-1.08
O=C(Nc1cccc(-c2ccc(CN3CCCC3)cc2)c1)c1ccc(Cl)cc1,3.03,1.53,1.42
COc1cc(C(=O)Nc2cccc(-c3nc4ccccc4[nH]3)c2)cc(OC)c1OC,4.34,1.94,-3.56
COc1ccc(-c2ccc(NC(=O)c3cccc(C#N)c3)cc2)cc1CN(C)C,1.28,0.34,0.41
COC(=O)c1cccc(NC(=O)NC2CCN(c3ccnc(NCc4ccc(F)cc4)n3)CC2)c1,-2.83,-2.8,-0.54
CN1CCC(c2c[nH]c3ccc(NC(=O)Nc4ccc(-c5ccncc5)c(Cl)c4Cl)cc23)CC1,-2.47,0.63,4.75
COc1ccc(Nc2nccc(NCCNC(=O)Nc3cc(C)ccc3C)n2)cc1,11.1,9.29,1.38
CCN1CCC(N(Cc2ccc(-c3ccc(Cl)cc3)cc2)C(=O)Cn2c(CCc3cccc(F)c3F)cc(=O)c3ccccc32)CC1,9.18,5.52,7.94
Cc1cc(N[C@@H](Cc2ccccc2)C(=O)NCc2cccs2)nc(NCC2CCCCC2)n1,3.33,2.71,-0.41
CC(C)N1CCC(N(Cc2ccc(-c3ccc(C(F)(F)F)cc3)cc2)C(=O)CCCn2c(CCc3cccc(F)c3F)nc(=O)c3ccccc32)CC1,5.92,3.92,6.72
O=C(Nc1ccc(-c2nc3ccccc3[nH]2)cc1)C1CCN(Cc2cccc(F)c2F)CC1,24.2,28.4,16
O=C(N[C@@H](CC1CCCCC1)C(=O)NCCN1CCCCC1)c1ccc(O)c(-c2cccc(C(F)(F)F)c2)c1,2.41,3.95,-0.49
CN1CCC(Oc2ccc(CN3CC[C@H](NC(=O)c4cc(F)cc(F)c4)C3)c3ccccc23)C1 (some centres undefined),7.53,1.81,3.76
CO/C(=C\C=C\c1cc2cc(Cl)c(Cl)cc2[nH]1)C(=O)NCC(C)(C)CN(C)C,-1.89,2.21,1.65
O=C(NOCc1ccccc1)c1cc(Cl)ccc1O,2.44,3.78,2.15
O=C(Nc1ccc(Cl)cc1)Nc1cccc(-c2ccc(-c3nc4cc(F)ccc4[nH]3)cc2)c1,6.12,1.78,4.76
Cc1nc2ccccc2n1C1CC2CCC(C1)N2CCC1(c2ccccc2)CCN(C(=O)Nc2ccc(C(F)(F)F)cc2)CC1 (centres undefined),4.65,4.07,1.78
O=C(c1ccc(-c2ccc(-c3nc4cc(F)ccc4[nH]3)cc2)cc1)N1CCCCC1CN1CCC(O)C1 (centres undefined),4.53,4.9,1.78
Fc1ccc2[nH]c(-c3ccc(-c4ccc(CNCC5CCCO5)cc4)s3)nc2c1 (centres undefined),11.9,9.33,11
COc1cccc(CNC(=O)[C@@H]2CN(C(=O)c3ccccc3)CCN2)c1,-0.92,0.03,0.71

Structure (SMILES),inhibition [1] [%],inhibition [2] [%],inhibition [3] [%]
O=C(/C=C/c1ccc(Cl)c(Cl)c1)NCCCCCN1CCC(c2c[nH]c3c(-c4ccccc4)cccc23)CC1,0.48,4.3,3.07
Cc1nc(-c2ccc(C#N)cc2)sc1C(=O)NCCCCN1CCC(c2ccc3c(c2OCCO)CCCC3)CC1,6.87,6.02,3.7
CNS(=O)(=O)c1ccc(NC(=O)c2cc(-c3cccnc3)nc3ccc(Br)cc23)cc1,2.58,2.73,3.77
Cc1noc(C)c1-c1cccc(CNCc2cccc(-c3ccc(-c4nc5cccc(C)c5[nH]4)s3)c2)c1,2.85,2.47,2.66
CC(C)CCN1C(=O)C(NC(=O)Oc2ccccc2)C(=O)N(CC23CC4CC(CC(C4)C2)C3)c2ccccc21 (centres undefined),-1.21,-2.53,-2.02
Cc1cc(N(C)C)nc(Nc2ccc(NC(=O)c3ccccc3F)cc2)n1,1.36,12.2,2.04
CCc1cn2c3c(cc(C(=O)N[C@@H](Cc4cccc(F)c4)[C@H](O)CNC4CCCCC4)cc13)N(C)S(=O)(=O)CC2,-0.36,-1.06,-0.81
CCCOc1cc(NC(=O)Nc2ccnc3ccccc23)cc(OCCC)c1,-2.56,3,3.42
Cc1ccc(NC(=O)c2ccc(N3CCC(c4ccccc4C)CC3)nc2)cc1,11.9,9.58,8.1
CCC(C)NS(=O)(=O)c1ccc2nc(Nc3ccc(C)c(Cl)c3)n(C3CCCCC3)c2c1 (centres undefined),5.56,5.72,4.46
COc1cc(CN2CCC(N3CCc4cc(NC(=O)c5cc(C)on5)ccc43)C2)ccc1F (centres undefined),2.18,2.25,3.34
CC(C)C[C@H](NC(=O)c1cccc(F)c1)C(=O)N[C@H](/C=N/NC(=O)c1ccccc1)CCc1ccccc1,-1.39,3.32,0.18
COc1cc2c(C3CCN(CC4CCC(NC(=O)/C=C/c5ccc(Cl)c(Cl)c5)CC4)CC3)c[nH]c2cn1 (centres undefined),9.19,8.02,7.96
Cc1nc(-c2cccc(Nc3nccc(NCC(O)c4ccc(C(F)(F)F)cc4)n3)c2)cs1 (centres undefined),1.28,1.67,-0.68
O=C(c1cc(C(=O)Nc2ccc(F)cc2)c(=O)n(-c2ccc(F)cc2)c1)c1cc(Cl)ccc1O,0.23,2.19,0.22
O=C(Nc1ccc(-c2cccc(-c3nc4ccccc4[nH]3)c2)cc1)Nc1ccc(F)c(F)c1F,0.73,-0.07,0.32
O=C1COc2ccc(CNC3CCC(O)(CCc4ccnc5cc6c(cc45)OCCO6)CC3)nc2N1 (centres undefined),3.59,3.14,2.8
NC(=O)c1ccc(NCC(=O)Nc2cccc(-c3cccc(-c4nc5ccccc5[nH]4)c3)c2)cc1,2.82,4.21,0.95
Cn1cccc1C(=O)C(=O)Nc1ccc(-c2ccc(-c3nc4cc(F)ccc4[nH]3)cc2)cc1,8.15,-0.07,-0.45
COc1ccc2c(=NN=Cc3ccccc3)cc(C)[nH]c2c1,12.1,11.5,8.31
O=C(NCC1CCC(C(=O)NC2CCCc3ccccc32)CC1)c1ccc(O)c(-c2ccc(Cl)c(Cl)c2)c1 (centres undefined),3.42,2.81,4.27
O=C(Nc1ccccc1)N(Cc1ccccc1-c1cccc(CNCc2ccc3c(c2)OCO3)c1)C1CCN(Cc2ccccc2)CC1,-2.93,-2.6,-2.56
